Laboratory results published in PubChem BioAssay (NCI).
Compounds without any hit were thinned out: in the full panel of roughly 83,000, 20% have a hit.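 Percent growth is the endpoint: 0 to 100 indicates growth inhibition (40 means 60% inhibition), 0 means no net growth, and negative values indicate cell death.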 Activity calls are given as the source filed them. The calls were made as follows: active = growth percent below 10; inactive = the rest.

Each compound was assayed on MOLT-4 leukemia (assay: NCI-60 one-dose screen, 48 h (100 = growth as untreated, 0 = no growth, -100 = all killed)). Settings: 10 µM unless noted.

Compound	growth
CC(=O)OC[C@]12CCC(C)(C)C[C@H]1[C@@]1(O)[C@H](O)C[C@@H]3[C@@]4(C)CCCNC(C)(C)[C@@H]4CC[C@@]3(C)[C@]1(C)CC2	104% (inactive)
COC(C(=O)[C@@H](O)[C@@H](C)O)[C@@H]1Cc2cc3cc(O[C@H]4C[C@@H](O[C@H]5C[C@@H](O)[C@H](O)C(C)O5)[C@H](O)C(C)O4)cc(O)c3c(O)c2C(=O)[C@H]1O[C@H]1C[C@@H](O[C@H]2C[C@@H](O[C@H]3C[C@@H](OC)[C@H](O)C(C)O3)[C@@H](O)C(C)O2)[C@H](O)C(C)O1 (some centres undefined)	48.2% (inactive)
O=C1CNC(c2ccccc2)C(c2ccccc2)N1 (centres undefined)	104% (inactive)
CCc1n(Cc2ccc3ccccc3c2)cc[n+]1Cc1ccc2ccccc2c1	10.6% (inactive)
O=C(/C=C/c1ccc(Cl)cc1)c1cccc(Nc2nc(Nc3ccccc3)nc(Nc3ccccc3)n2)c1	61.7% (inactive)
C=C1C(=O)O[C@H]2[C@H]1CC/C(COC(=O)NCc1cc[nH]c1)=C\CC[C@@]1(C)O[C@@H]21	18.6% (inactive)
CN1CCN(C(=O)c2ccc(NC(=O)Nc3ccc(-c4nc(N5CCOCC5)c5cccn5n4)cc3)cc2)CC1	0.147% (active)
O=C1c2cccnc2C(=O)c2c1c(C(=O)NCCn1ccnc1)c1ccccn21	1.95% (active)
Cc1nn(-c2ccccc2)c(Oc2ccccn2)c1-c1nc2ccccc2s1	-49.2% (active)
CCN(CC)c1nc(SCc2ccccc2Cl)ncc1C	105% (inactive)
COc1cc(-c2nc3cc(Cl)c(Cl)cc3[nH]2)ccc1OCC(=O)N=Nc1c(O)[nH]c2ccc([N+](=O)[O-])cc12	74.2% (inactive)
Brc1c2c(c(Br)c3ccccc13)CCCC2	95.8% (inactive)
CC1(C)CC2=C3C=C[C@@H]4[C@@]5(C)CCC(=O)C(C)(C)[C@@H]5CC[C@@]4(C)[C@]3(C)CC[C@@]2(C(=O)O)CC1=O	54.6% (inactive)
O=S(=O)(NCCNc1nccc(-c2c(-c3cccc(F)c3)nc3occn23)n1)c1ccc(Br)cc1	82.5% (inactive)
COc1ccc(-c2cc(-c3ccc(Cl)cc3)c(C#N)c(=O)n2CCCCC(=O)Nc2ccccc2N)cc1	47.8% (inactive)
COc1ccc2c3c([nH]c2c1)C(=O)c1nc(C)ccc1C3=O	7.34% (active)
Cc1c(-n2nnc(-c3nc4ccccc4s3)c2N)c(=O)n(-c2ccccc2)n1C	98.3% (inactive)

Compound	growth
COc1ccc(/C=C2\COc3ccc(O)c(O)c3C2=O)cc1	3.83% (active)
O=C1c2cccnc2C(=O)c2c1c(C(=O)NCCCN1CCCCC1)c1ccccn21	-43.9% (active)
Cc1ccc(CNc2ccc(Cl)cc2NCc2ccc(C)c(O)c2)cc1O	-10.5% (active)
Cc1ccc(Sc2nnc(/N=C3\C(=O)Nc4ccccc43)s2)cc1	100% (inactive)
O=C(Cn1cc(CN2CCCCCC2)nn1)Nc1ccc2c(ccn2Cc2ccccc2)c1	89.9% (inactive)
Cc1noc(C)c1C(=O)OCc1coc2ccccc2c1=O	62.8% (inactive)
S=C1CCSC(=S)N1CCCN1C(=S)CCSC1=S	30.1% (inactive)
Oc1ccc(CCn2c(O)c(/C=C3\CN=c4ccccc4=N3)sc2=S)cc1	35.9% (inactive)
COc1ccc(-c2nnc3n(C)c(=O)c4ccccc4n23)cc1N	33.4% (inactive)
Cn1cccc1C(=O)C1C(c2cccc([N+](=O)[O-])c2)C2C3CCCCC3CN2C12C(=O)Nc1ccc(Cl)cc12 (centres undefined)	28% (inactive)
CCOC(=O)C#Cc1c(C(=O)OCC)nnn1[C@@H]1O[C@H](CO)[C@H]2OC3(CCCCC3)O[C@H]21	22.3% (inactive)
O=[N+]([O-])c1ccc(N/N=C(/C(=N/Nc2ccc([N+](=O)[O-])cc2)c2ccccc2)c2ccccc2)cc1	73.9% (inactive)
N#Cc1c(-c2ccccc2)cc(-c2ccccc2)n(CCCCCC(=O)Nc2ccccc2N)c1=O	9.12% (active)
CC1(c2ccccc2O)NN=C(/N=C/c2cccc([N+](=O)[O-])c2)N1C(Cc1c[nH]c2ccccc12)C(=O)O (centres undefined)	92.5% (inactive)
O=C(OCc1ccc2c(Cl)cc(Cl)c(O)c2n1)n1cncn1	18.3% (inactive)
Clc1ccc(CNc2c3ccccc3nc3ccccc23)cc1	4.63% (active)
CCSc1nc(NC)c2cc(-c3ccc(C(F)(F)F)cc3)ccc2n1	93.4% (inactive)
